# PubChem BioAssay (NCATS)
# Results filed as inconclusive are left out. Values without a mark were called inactive. The source made the active and inactive calls. The call rests on the fitted dose curve; in most records, active means well fitted curve in either direction with a large enough effect (not every such curve was filed as active); inconclusive means small, poorly fitted or top-dose-only effect, or another doubt; inactive means flat fitted curve, though single readings scatter.
# Assay: Stat Signaling Pathway (AID 446)
# Settings: ME-180 (cervical carcinoma) SIE beta-lactamase reporter, IL-6 stimulated, 5 h; series mostly up to 17.2 µM; activity, negative = inhibition: at the top concentration
# Protocol: NCGC Assay Overview: The IL-6/STAT signaling pathway was assayed in ME-180 cervical carcinoma cells by a beta-lactamase reporter gene controlled by a STAT Inducible Element (SIE). This reporter is induced by IL-6 at 40 pM AC50 and inhibited by the pan JAK inhibitor, 2-(1,1-Dimethylethyl)-9-fluoro-3,6-dihydro-7H-benz[h]-imidaz[4,5-f]isoquinolin-7-one, at approximately 10 nM AC50. Plated cells were incubated overnight and on the following day, stimulated with 40 pM IL-6 for 5 hrs. The assay was screened at the AC50 of IL-6 activation to identify both inhibitors and activators of IL-6/STAT signaling.
# NCGC Assay Protocol Summary: Cells were trypsinized, washed in assay medium (AM, OPTI MEM with 0.5% fetal bovine serum, 0.1 mM nonessential amino acids, 1 mM sodium pyruvate, 10mM HEPES pH 7.3, 100U/ml penicillin, and 100 ug/ml streptomycin) and suspended at 6 x 10e5/ml in AM. Approximately […] cells in 5 uL/well was dispensed into 1536 well plates and the cells were incubated overnight at 37 C. 23 nL of compound were delivered by a pin tool and 1 uL of IL-6 (40 pM final concentration in AM) was added. After centrifugation at 1000 rpm for less than a minute, plates were incubated at 37C for 5 hrs. One uL of detector mix (LiveBLAzerTM, Invitrogen) was added, the plates incubated at room temperature for 2.5 hrs, and fluorescence intensity at 460 and 530 nm emission was measured at 405 nm excitation by an Envision (Perkin Elmer) or Safire II (Tecan). Data were normalized by GeneData to the controls for AC90 stimulation (300 pM IL-6) and to AC90 inhibition (125 nM Jak inhibitor, 40 pM IL-6 in AM).
# On the % scale 0 is the no-effect control and ±100 the full control effect.
SMILES,"activity, negative = inhibition",outcome
c1ccc(CC2=NCCN2)cc1,5.21%,–
CC(=O)OC[C@H]1O[C@@H](n2ncc(=O)[nH]c2=O)[C@H](OC(C)=O)[C@@H]1OC(C)=O,5.46%,–
CC(C)(C)NC[C@H](O)COc1nsnc1N1CCOCC1,–,inactive
CCCCNc1ccc(C(=O)OCCOCCOCCOCCOCCOCCOCCOCCOCCOC)cc1,6.06%,–
CC(O)Cn1cnc2c1c(=O)n(C)c(=O)n2C (stereo not given),0.371%,–
O=c1[nH]c(=O)n([C@H]2C[C@H](O)[C@@H](CO)O2)cc1F,3.58%,–
CCN(CC)CCNC(=O)c1cc(Br)c(N)cc1OC,4.35%,–
COc1ccc(C(=O)c2ccccc2O)c(O)c1,-13.8%,–
CNCCc1ccccn1,3.35%,–
CC[C@H](c1ccc(O)cc1)[C@@H](CC)c1ccc(O)cc1,-28.1%,–
COc1cc(C)nc(-n2nc(C)cc2OC)n1,10.7%,–
CCCCCCCCNC(C)C(O)c1ccc(SC(C)C)cc1 (stereo not given),-3.21%,–
COc1ccc(C(=O)c2ccccc2)c(O)c1,4.97%,–
Nc1ccc(C(=O)NCC(=O)O)cc1,0.643%,–
CC(=O)OCC(=O)[C@H]1CC[C@H]2[C@@H]3CCC4=CC(=O)CC[C@]4(C)[C@H]3CC[C@]12C,10.4%,–
CC(C)(C)NC[C@H](O)COc1cccc2c1CCCC2=O,–,inactive
COc1cc(N)c(Cl)cc1C(=O)NC1CCN(Cc2ccccc2)CC1,6.69%,–
Nc1ccc(S(=O)(=O)Nc2cnc3ccccc3n2)cc1,–,inactive
Cc1cc(-c2ccccc2)nnc1NCCN1CCOCC1,–,inactive
COc1cc(NS(=O)(=O)c2ccc(N)cc2)ncn1,–,inactive

SMILES,"activity, negative = inhibition",outcome
O=C(CCCN1CC=C(n2c(=O)[nH]c3ccccc32)CC1)c1ccc(F)cc1,–,inactive
CN1CCC[C@@H]1CCO[C@](C)(c1ccccc1)c1ccc(Cl)cc1,-12.2%,–
CCN(CC)CCNC(=O)COc1ccc(OC)cc1,2.34%,–
C[N+]1(C)CCC(=C(c2ccccc2)c2ccccc2)CC1,-3.72%,–
CN(C)CCOC(=O)C(c1ccccc1)C1(O)CCCC1 (stereo not given),5.89%,–
NS(=O)(=O)Cc1noc2ccccc12,-2.6% [at 38 µM],–
CCCN(CCC)S(=O)(=O)c1ccc(C(=O)O)cc1,–,inactive
CCCCN1C[C@H](O)[C@@H](O)[C@H](O)[C@H]1CO,4.24%,–
N=C(N)N1CCc2ccccc2C1,8.09%,–
C[N+]12CCC(CC1)C(OC(=O)C(O)(c1ccccc1)c1ccccc1)C2 (stereo not given),6.71%,–
O=C1C(O)=C(O)C(=O)C(O)=C1O,-10.8%,–
CC(C)(C)NCC(O)COc1cccc2c1C[C@H](O)[C@H](O)C2 (stereo not given in full),10.4%,–
COc1cc(C(=O)NCc2ccc(OCCN(C)C)cc2)cc(OC)c1OC,-9.15%,–
CCOC(=O)Nc1ccc2c(c1)N(C(=O)CCN1CCOCC1)c1ccccc1S2,-24.4%,–
CCCCc1cc2ccccc2c(OCCN(C)C)n1,-3.04%,–
O=C(O)CCNC(=O)c1ccccc1,-4.21%,–
CCOc1ccc(NC(C)=O)cc1,7.05%,–
NS(=O)(=O)c1cc(C(=O)O)cc(N2CCCC2)c1Oc1ccccc1,16.1%,–
O=C1C(CCS(=O)c2ccccc2)C(=O)N(c2ccccc2)N1c1ccccc1 (stereo not given),–,inactive
O=C(O)CCC(=O)Nc1ccc(S(=O)(=O)Nc2nccs2)cc1,–,inactive
